The target in test [1] is Aryl hydrocarbon receptor (Homo sapiens) (UniProt P35869). Nature of the test: qHTS assay to identify small molecule that activate the aryl hydrocarbon receptor (AhR) signaling pathway (AID 743085).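 Also: HG2L7.5c1 human HepG2 liver cells with stably integrated DRE-driven firefly reporter; series mostly up to about 70 µM; nearly all actives have a fitted effect of over 15% in size.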 The essentials: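 Luminescence (ONE-Glo) from a dioxin-responsive-element luciferase reporter in HG2L7.5c1 HepG2 cells after 24 hr compound exposure at 37C; viability measured by CellTiter-Fluor fluorescence beforehand.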
For orientation: In qHTS, concentration-response curves come from the screen itself.

A short description of test [2]: qHTS assay to identify small molecule that activate the aryl hydrocarbon receptor (AhR) signaling pathway - cell viability counter screen (AID 743086).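 Also: HepG2 liver cells carrying the AhR DRE luciferase reporter; series mostly up to about 70 µM; nearly all actives have a fitted effect of over 45% in size.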 The essentials: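 HepG2-AhR-luc (HG2L7.5c1) cells, 4000/well, treated 24 h at 37 C with compound; viability measured as CellTiter-Fluor fluorescence after 30 min in the same wells as the luciferase read.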
Test [3] deals with Peroxisome proliferator-activated receptor gamma (Homo sapiens) (UniProt P37231). Nature of the test: qHTS assay to identify small molecule agonists of the peroxisome proliferator-activated receptor gamma (PPARg) signaling pathway (AID 743094; active = well fitted activation curve with a large enough effect in the signal ratio in the repeat runs, not every such curve was filed as active; the % refers to the signal ratio). The essentials: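 Fluorescence-based beta-lactamase readout in HEK293H PPARg UAS-bla cells after 17 h compound exposure (37C) and 1 h B/G FRET substrate incubation at room temperature.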

Test [4] shares this target. Nature of the test: qHTS assay to identify small molecule antagonists of the peroxisome proliferator-activated receptor gamma (PPARg) signaling pathway (AID 743191; calls by dose curve; also: series mostly up to about 63 µM; nearly all actives have a fitted effect of over 30% in size). The essentials:
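GeneBLAzer PPARg UAS-bla HEK293H cells, 5 h post-plating, exposed to compounds 17 h at 37C. LiveBLAzer B/G FRET substrate added for 1 h at room temperature; beta-lactamase reporter read by fluorescence intensity.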

The nature of test [5]: qHTS assay for small molecule agonists of the antioxidant response element (ARE) signaling pathway (AID 743202; active = well fitted activation curve with a large enough effect in the signal ratio in the repeat runs, not every such curve was filed as active; the % refers to the signal ratio). The essentials: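 HepG2 ARE-bla reporter line, 2,000 cells/well; 5 h preincubation 37 C/5% CO2; compound (DMSO) 16 h 37 C; B/G FRET substrate 2 h RT; fluorescence intensity.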
Test [6] can be described thus: qHTS assay for small molecule agonists of the antioxidant response element (ARE) signaling pathway - cell viability counter screen (AID 743203; calls by dose curve; also: nearly all actives have a fitted effect of over 55% in size). The essentials: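 Parallel cytotoxicity read-out for the ARE-bla screen: HepG2 reporter cells, 16 hrs with compounds, then CellTiter-Glo luminescence.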
Test [7] in a line: qHTS assay for small molecule activators of the heat shock response signaling pathway - cell viability counter screen (AID 743209). Also: nearly all actives have a fitted effect of over 50% in size. The essentials: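 To flag cytotoxic compounds, HSE-bla HeLa cells plated at 1500 cells/well were dosed for 5 h at 37 C, followed by the reporter FRET read and then CellTiter-Glo, with luminescence recorded 30 min after reagent addition.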
A short description of test [8]: qHTS assay to identify small molecule agonists of the peroxisome proliferator-activated receptor delta (PPARd) signaling pathway - cell viability counter screen (AID 743211). Also: nearly all actives have a fitted effect of over 55% in size. Also: potency is read from the fitted curve at half-maximal effect. The essentials:
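Viability was measured as CellTiter-Glo luminescence (30 min, room temperature) in the same wells as the beta-lactamase readout. GeneBLAzer PPARd UAS-bla HEK293H cells received compound after 5 h plating and were incubated 17 h at 37 C.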

In test [9] the target is Peroxisome proliferator-activated receptor delta (Homo sapiens) (UniProt Q03181). Nature of the test: qHTS assay to identify small molecule agonists of the peroxisome proliferator-activated receptor delta (PPARd) signaling pathway (AID 743212; calls by dose curve). The essentials: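 Read-out: beta-lactamase FRET fluorescence after 2 h room-temperature incubation with LiveBLAzer B/G substrate. Cells were HEK293H carrying a UAS-bla reporter for PPARd, treated at 37 C with DMSO-dissolved compounds.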

For test [10] the target is unchanged. Nature of the test: qHTS assay to identify small molecule antagonists of the peroxisome proliferator-activated receptor delta (PPARd) signaling pathway (AID 743215; active = well fitted inhibition curve with a large enough effect in the signal ratio in the repeat runs, not every such curve was filed as active; the % refers to the signal ratio;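 also: cells stimulated with agonist L165041 at 300 nM final during compound exposure; series mostly up to about 62 µM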). The essentials:
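Screen format: qHTS, antagonist mode. HEK293H PPARd-bla cells received compound and 300 nM L165041 (final), 17 h, 37 C. Beta-lactamase detected via FRET substrate fluorescence, 2 h, room temperature.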

For test [11], the target named is Bile acid receptor (Homo sapiens) (UniProt Q96RI1). Nature of the test: qHTS assay to identify small molecule antagonists of the farnesoid-X-receptor (FXR) signaling pathway (AID 743217; active = well fitted inhibition curve with a large enough effect in the signal ratio in the repeat runs, not every such curve was filed as active; the % refers to the signal ratio). The essentials: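 Quantitative HTS, beta-lactamase reporter format: FXR-UAS-bla HEK 293T cells co-treated 16 h at 37 °C with compounds and 50 uM final chenodeoxycholic acid, then read by B/G FRET fluorescence.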

The target is the same in test [12]. Nature of the test: qHTS assay to identify small molecule agonists of the farnesoid-X-receptor (FXR) signaling pathway (AID 743220; active = well fitted activation curve with a large enough effect in the signal ratio in the repeat runs, not every such curve was filed as active; the % refers to the signal ratio). The essentials: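 FXR-UAS-bla HEK 293T cells carrying a UAS-driven beta-lactamase reporter were plated for 5 h at 37C/5% CO2, then exposed to DMSO-dissolved Tox21 10K compounds for 16 h at 37C. A LiveBLAzer B/G FRET substrate was loaded for 2 h at room temperature before fluorescence reading.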

Test [13] in a line: qHTS assay to identify small molecule antagonists of the farnesoid-X-receptor (FXR) signaling pathway - cell viability counter screen (AID 743221; active = well fitted cell-killing curve with a large enough effect in the repeat runs, not every such curve was filed as active; also: nearly all actives have a fitted effect of over 50% in size). The essentials:
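Cytotoxicity counter screen run in the FXR-bla reporter wells: HEK 293T cells exposed to compound with 50 uM (final) chenodeoxycholic acid for 16 h, 37 C, then viability measured by CellTiter-Glo luminescence after 30 min, room temperature.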

The target in test [14] is Vitamin D3 receptor (Homo sapiens) (UniProt P11473). Nature of the test: qHTS assay to identify small molecule agonists of the vitamin D receptor (VDR) signaling pathway (AID 743222; calls by dose curve). The essentials: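 Using LiveBLAzer B/G FRET detection, agonism was scored in VDR-bla cells exposed overnight (16 h, 37C) to DMSO-dissolved compounds; substrate incubation was 2 h at room temperature.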

The target is the same in test [15]. Nature of the test: qHTS assay to identify small molecule antagonists of the vitamin D receptor (VDR) signaling pathway (AID 743223; active = well fitted inhibition curve with a large enough effect in the signal ratio in the repeat runs, not every such curve was filed as active; the % refers to the signal ratio). The essentials: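 Antagonist mode: compound added to VDR-bla cells alongside agonist 1alpha,25-dihydroxyvitamin D3 (3 nM final), incubation 16 h at 37C. Read-out is LiveBLAzer FRET fluorescence, 2 h at room temperature.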
Test [16] in a line: qHTS assay to identify small molecule agonists of the farnesoid-X-receptor (FXR) signaling pathway - cell viability counter screen (AID 743218). Also: nearly all actives have a fitted effect of over 45% in size. The essentials: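 Same-well cytotoxicity check on FXR-UAS-bla HEK 293T cells: 5 h attachment, 16 h compound at 37 C, CellTiter-Glo luminescence read at room temperature after 30 min.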
Test [17] can be described thus: qHTS assay to identify small molecule antagonists of the peroxisome proliferator-activated receptor gamma (PPARg) signaling pathway - cell viability counter screen (AID 743194). Also: nearly all actives have a fitted effect of over 55% in size. The essentials:
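Cytotoxicity counter screen in PPARg-bla HEK293H cells, same wells as reporter assay. Compounds plus 50 nM rosiglitazone (final) for 17 h at 37 C, then viability read by CellTiter-Glo luminescence.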

A short description of test [18]: qHTS assay for small molecule activators of the heat shock response signaling pathway (AID 743210; active = well fitted activation curve with a large enough effect in the signal ratio in the repeat runs, with a control signal flat, not every such curve was filed as active; the % refers to the signal ratio;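 also: HeLa cells with beta-lactamase reporter driven by heat shock elements; series mostly up to about 63 µM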). The essentials:
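Beta-lactamase reporter read-out: FRET substrate fluorescence after 2.5 h at RT, following 5 h compound treatment at 37 C of HeLa cells carrying HSE-driven bla reporter; quantitative HTS format.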

Test [19] is described as follows: qHTS assay to identify small molecule antagonists of the peroxisome proliferator-activated receptor delta (PPARd) signaling pathway - cell viability counter screen (AID 743213). Also: nearly all actives have a fitted effect of over 50% in size. The essentials:
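In this counter screen, HEK293H cells carrying a UAS-beta-lactamase reporter are co-treated with test compounds and 300 nM L165041 (final) for 17 h at 37 C; cell viability is quantified by CellTiter-Glo luminescence.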

Inconclusive results are not listed. A number with no mark means an inactive call. Active and inactive are the calls of the source. Unless noted, calls follow the shape of the dose curve; as a rule, active = well fitted curve in the direction sought with a large enough effect in the repeat runs; inconclusive = weak or mixed curves; inactive = no such curve, though single readings can be large; an effect the other way counts as inactive or inconclusive.

Sequence of Peroxisome proliferator-activated receptor delta (Homo sapiens) (Q03181 whole entry, looked up): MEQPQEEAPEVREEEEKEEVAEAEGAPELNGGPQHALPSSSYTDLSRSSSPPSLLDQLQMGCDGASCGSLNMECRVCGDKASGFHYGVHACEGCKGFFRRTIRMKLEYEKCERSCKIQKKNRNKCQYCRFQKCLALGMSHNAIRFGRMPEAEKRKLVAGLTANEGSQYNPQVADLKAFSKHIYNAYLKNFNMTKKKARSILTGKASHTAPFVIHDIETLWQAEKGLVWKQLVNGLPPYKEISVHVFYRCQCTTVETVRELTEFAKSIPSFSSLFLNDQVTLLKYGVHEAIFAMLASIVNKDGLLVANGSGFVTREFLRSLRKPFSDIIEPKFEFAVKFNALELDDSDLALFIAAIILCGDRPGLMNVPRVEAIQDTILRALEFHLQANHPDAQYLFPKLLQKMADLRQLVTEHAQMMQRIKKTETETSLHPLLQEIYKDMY
Sequence of Bile acid receptor (Homo sapiens) (Q96RI1 whole entry, looked up): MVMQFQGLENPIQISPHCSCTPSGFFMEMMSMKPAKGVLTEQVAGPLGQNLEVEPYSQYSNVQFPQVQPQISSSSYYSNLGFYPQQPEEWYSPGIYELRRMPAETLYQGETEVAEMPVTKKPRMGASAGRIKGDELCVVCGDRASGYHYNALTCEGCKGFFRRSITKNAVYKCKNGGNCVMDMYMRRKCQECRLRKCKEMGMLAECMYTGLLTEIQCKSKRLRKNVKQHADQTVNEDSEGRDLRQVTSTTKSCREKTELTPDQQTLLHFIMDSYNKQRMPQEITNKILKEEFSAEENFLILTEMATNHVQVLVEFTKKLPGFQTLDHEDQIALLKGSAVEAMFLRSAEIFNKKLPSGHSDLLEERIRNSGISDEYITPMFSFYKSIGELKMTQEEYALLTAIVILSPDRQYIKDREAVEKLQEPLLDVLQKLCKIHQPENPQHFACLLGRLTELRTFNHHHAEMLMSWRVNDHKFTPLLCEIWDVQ
Sequence of Peroxisome proliferator-activated receptor gamma (Homo sapiens) (P37231 whole entry, looked up): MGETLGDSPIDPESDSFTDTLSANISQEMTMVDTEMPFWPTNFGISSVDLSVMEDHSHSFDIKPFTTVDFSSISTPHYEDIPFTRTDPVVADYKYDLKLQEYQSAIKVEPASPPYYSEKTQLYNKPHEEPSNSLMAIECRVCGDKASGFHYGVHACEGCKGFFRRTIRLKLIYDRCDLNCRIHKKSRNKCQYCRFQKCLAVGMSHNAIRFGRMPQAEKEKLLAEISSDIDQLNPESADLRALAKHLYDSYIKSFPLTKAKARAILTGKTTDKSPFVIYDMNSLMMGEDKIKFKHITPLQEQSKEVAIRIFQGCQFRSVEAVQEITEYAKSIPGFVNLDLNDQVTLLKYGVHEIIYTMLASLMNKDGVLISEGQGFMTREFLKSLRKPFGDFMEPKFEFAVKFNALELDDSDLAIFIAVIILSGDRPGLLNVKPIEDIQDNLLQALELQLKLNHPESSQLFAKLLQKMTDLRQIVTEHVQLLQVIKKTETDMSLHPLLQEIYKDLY
Sequence of Vitamin D3 receptor (Homo sapiens) (P11473 whole entry, looked up): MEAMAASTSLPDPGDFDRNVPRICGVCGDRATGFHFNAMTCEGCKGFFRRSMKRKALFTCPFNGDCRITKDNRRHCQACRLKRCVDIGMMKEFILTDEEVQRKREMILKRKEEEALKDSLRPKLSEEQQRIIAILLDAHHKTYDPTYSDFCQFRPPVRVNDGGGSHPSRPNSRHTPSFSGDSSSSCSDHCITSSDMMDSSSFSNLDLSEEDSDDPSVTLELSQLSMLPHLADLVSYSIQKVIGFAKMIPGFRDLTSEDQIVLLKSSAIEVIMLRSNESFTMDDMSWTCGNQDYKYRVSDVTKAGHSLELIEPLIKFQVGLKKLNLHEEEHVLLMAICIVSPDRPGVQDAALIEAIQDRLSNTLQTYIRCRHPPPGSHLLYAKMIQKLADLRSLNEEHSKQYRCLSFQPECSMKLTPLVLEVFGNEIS
Sequence of Aryl hydrocarbon receptor (Homo sapiens) (P35869 whole entry, looked up): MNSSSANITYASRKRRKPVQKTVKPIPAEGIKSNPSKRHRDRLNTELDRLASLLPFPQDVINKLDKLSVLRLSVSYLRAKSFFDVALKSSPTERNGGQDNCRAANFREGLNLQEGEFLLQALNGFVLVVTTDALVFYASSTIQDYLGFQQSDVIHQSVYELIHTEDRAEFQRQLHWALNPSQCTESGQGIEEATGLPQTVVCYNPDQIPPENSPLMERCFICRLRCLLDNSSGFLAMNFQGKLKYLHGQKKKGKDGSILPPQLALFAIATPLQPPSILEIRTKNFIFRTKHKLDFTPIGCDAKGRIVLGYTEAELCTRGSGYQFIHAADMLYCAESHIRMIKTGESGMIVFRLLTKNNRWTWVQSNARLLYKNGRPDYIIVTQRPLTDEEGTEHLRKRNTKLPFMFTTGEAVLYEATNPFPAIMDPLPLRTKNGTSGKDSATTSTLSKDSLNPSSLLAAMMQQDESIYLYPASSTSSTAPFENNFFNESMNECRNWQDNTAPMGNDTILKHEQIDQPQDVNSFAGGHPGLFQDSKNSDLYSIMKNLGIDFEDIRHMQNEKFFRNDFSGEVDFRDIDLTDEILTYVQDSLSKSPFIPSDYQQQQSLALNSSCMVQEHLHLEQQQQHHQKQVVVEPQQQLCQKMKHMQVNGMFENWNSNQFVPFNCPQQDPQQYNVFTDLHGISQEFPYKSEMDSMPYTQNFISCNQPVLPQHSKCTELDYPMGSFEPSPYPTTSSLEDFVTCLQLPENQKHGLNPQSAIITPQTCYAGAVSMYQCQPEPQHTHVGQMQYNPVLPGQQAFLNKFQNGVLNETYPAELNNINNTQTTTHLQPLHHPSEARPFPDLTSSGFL

On to `C=CCOC(=O)CCC1CCCCC1`, for which the Potency entry in test [1], in test [2], in test [3], in test [4], in test [5] and in test [6] was “inactive” throughout. Also, the Potency result in test [7], in [8], in test [9], in test [10], in test [11] and in test [12] was “inactive” throughout. For the same compound, the Potency result in test [13] and in test [14] was “inactive” throughout. The compound was classed as inactive in test [15].

For `CCC(C)(C)CC`, the Potency entry in test [2], in [5], in test [6], in test [7], in [16] and in [13] was “inactive” each time. In addition, in test [15], the outcome was inactive.

Take `O=C(O)C1(C(=O)O)CCC1.[NH2-].[NH2-].[Pt+2]`: the Potency result in [4], in [17], in [6], in test [7], in test [18] and in test [9] was “inactive” throughout. Moreover, the Potency result in test [10], in [16] and in [12] was “inactive” throughout.

With `C[C@@H]1C[C@H]2[C@@H]3CCC4=CC(=O)C=C[C@]4(C)[C@@]3(F)[C@@H](O)C[C@]2(C)[C@@]1(O)C(=O)COC(=O)c1ccncc1`, the Potency result in test [4], in [17], in [5], in test [6], in test [7] and in [18] was “inactive” each time. In addition, the Potency entry in test [8], in test [9], in test [13] and in [14] was “inactive” throughout. For the same compound, the compound was called inactive in test [15].

On to `Nc1ccc([N+](=O)[O-])c(C(F)(F)F)c1`, for which the Potency entry in test [4], in [5], in test [6], in [7], in [18] and in [8] was “inactive” throughout. Besides, the Potency result in test [9], in [19], in test [16] and in test [12] was “inactive” each time. Moreover, the compound was classed as inactive in test [15].

As for `CN1Cc2cc(C(=O)N3CCC(C4CCNCC4)CC3)ccc2NC(CC(=O)O)C1=O` (centres undefined), the Potency entry in test [17], in test [5], in [6], in test [7], in [18] and in test [8] was “inactive” in each case. For the same compound, the Potency result in [9], in [19], in test [10], in [16] and in [13] was “inactive” throughout.

On to `CCOC(=O)C(=O)CCc1ccccc1`, for which the Potency result in test [4], in [5], in [6], in test [7], in test [18] and in [8] was “inactive” throughout. For the same compound, the Potency result in test [10], in [16] and in test [13] was “inactive” throughout.

With `CC(C)Cc1ccc(C(C)C(=O)OCc2ccccn2)cc1` (centres undefined), the Potency result in [4], in [17], in test [5], in test [6], in [7] and in [8] was “inactive” in each case. Further, the Potency entry in test [9], in [10], in test [11], in [16], in test [12] and in [13] was “inactive” throughout. In [14], the Potency result was “inactive”. In test [15], the outcome was inactive.

With `Cc1ccc(C(=O)Oc2ccc(C(O)CNC(C)(C)C)cc2OC(=O)c2ccc(C)cc2)cc1` (centres undefined), the Potency entry in [17], in test [18], in [12] and in test [13] was “inactive” in each case. For the same compound, the Potency in [8] is 29.8 µM (active).

As to `CCN(CC)c1ccc(C(=C2C=CC(=[N+](CC)CC)C=C2)c2cc(S(=O)(=O)O)ccc2S(=O)(=O)[O-])cc1`, the Potency entry in [17], in [5], in test [6], in [18], in test [19] and in test [12] was “inactive” in each case. Besides, in test [14], the Potency entry is “inactive”.

The record behind these values is PubChem BioAssay (Tox21).
